Reference: PubChem BioAssay (EPA / NIEHS)
Activity calls are given as the source filed them. Rule for the calls: active = hit-call score of the fitted dose curve at least 0.9, where 1 is the maximum; inactive = score below 0.9.

Experiments:
[1] = CEETOX_H295R_11DCORT: CeeTox H295R High-throughput Steroidogenesis Assay for 11-Deoxycortisol (11DCORT) (AID 2283432); conditions: actives raise or lower the signal
Method in brief: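 Steroidogenesis in human H295R cells: 48 h chemical exposure after forskolin priming, 11-deoxycortisol measured by LC-MS/MS.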

[2] = CEETOX_H295R_OHPREG: CeeTox H295R High-throughput Steroidogenesis Assay for OH-Pregnenolone (OHPREG) (AID 2283434); conditions: actives raise or lower the signal
Method in brief: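 Hormone levels in spent medium were measured by tandem mass spectrometry following liquid-liquid extraction. Cells (H295R) had been forskolin-stimulated (10 uM, 48 h) before a 48 h chemical exposure at 0.1% DMSO, with activity fitted in both directions against DMSO.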

[3] = CEETOX_H295R_OHPROG: CeeTox H295R High-throughput Steroidogenesis Assay for OH-Progesterone (OHPROG) (AID 2283435); conditions: actives raise or lower the signal;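 for AC50: human adrenal H295R cells primed 48 h with 10 µM forskolin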
Method in brief: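 H295R adrenal cells prestimulated 48 h with 10 uM forskolin, then exposed 48 h to chemical (0.1% DMSO final). 17alpha-hydroxyprogesterone in medium quantified by HPLC-MS/MS; bidirectional fit versus DMSO, with MTT viability measured in the same wells.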

[4] = CEETOX_H295R_ANDR: CeeTox H295R High-throughput Steroidogenesis Assay for Androstenedione (ANDR) (AID 2283436); conditions: actives raise or lower the signal
Method in brief: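 Read-out is androstenedione secreted into medium, measured by tandem mass spectrometry after liquid-liquid extraction. Cells were H295R, dosed for 48 h per modified OECD 456; activity fitted in both directions relative to DMSO.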

[5] = CEETOX_H295R_CORTIC: CeeTox H295R High-throughput Steroidogenesis Assay for Corticosterone (CORTIC) (AID 2283437); conditions: actives raise or lower the signal;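 note: corticosterone secreted into medium quantified by mass spectrometry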;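 for AC50: human H295R adrenal cells prestimulated with forskolin before chemical exposure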
Method in brief: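 Corticosterone secreted into medium is measured by reverse-phase HPLC with tandem MS following liquid-liquid extraction. Cells are forskolin-stimulated (10 uM, 48 h) before 48 h test exposure; activity fitted in both directions against DMSO.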

[6] = CEETOX_H295R_CORTISOL: CeeTox H295R High-throughput Steroidogenesis Assay for Cortisol (AID 2283438); conditions: actives raise or lower the signal;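 note: cortisol secreted into medium quantified by LC-MS/MS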
Method in brief: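 Forskolin-primed H295R cells (10 uM, 48 h) treated 48 h with test chemical in 0.1% DMSO. Cortisol in medium quantified by MTBE extraction and HPLC-MS/MS; bidirectional fit vs DMSO, MTT viability in same wells.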

[7] = CEETOX_H295R_DOC: CeeTox H295R High-throughput Steroidogenesis Assay for DOC (AID 2283439); conditions: actives raise or lower the signal
Method in brief: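 H295R cells prestimulated 48 h with 10 uM forskolin, then exposed 48 h to test chemical (0.1% DMSO final). Medium 11-deoxycorticosterone measured by HPLC-MS/MS after MTBE extraction; bidirectional fit vs DMSO, viability checked by MTT in same wells.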

[8] = CEETOX_H295R_ESTRADIOL: CeeTox H295R High-throughput Steroidogenesis Assay for Estradiol (AID 2283440); conditions: actives raise or lower the signal;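 note: estradiol secreted into medium quantified by LC-MS/MS after dansyl derivatisation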
Method in brief: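 H295R cells pre-stimulated 48 h with 10 uM forskolin, then exposed 48 h to chemical in 0.1% DMSO. Medium estradiol quantified by MTBE extraction, dansyl derivatisation and HPLC-MS/MS; bidirectional fit versus DMSO; MTT viability required >/=70%.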

[9] = CEETOX_H295R_ESTRONE: CeeTox H295R High-throughput Steroidogenesis Assay for Estrone (AID 2283441); conditions: actives raise or lower the signal;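 note: estrone secreted into medium measured by LC-MS/MS after dansyl derivatization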
Method in brief: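 H295R cells prestimulated 48 h with 10 uM forskolin, then exposed 48 h to chemicals in 0.1% DMSO final; estrone in medium extracted with MTBE, dansyl-derivatized, quantified by HPLC-MS/MS; bidirectional fitting versus DMSO, viability by MTT.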

[10] = CEETOX_H295R_PROG: CeeTox H295R High-throughput Steroidogenesis Assay for Progesterone (PROG) (AID 2283442); conditions: actives raise or lower the signal;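 for AC50: human H295R adrenal cells primed with 10 µM forskolin before dosing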
Method in brief: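 H295R adrenal cells prestimulated 48 h with 10 uM forskolin, then exposed 48 h to test chemical in 0.1% DMSO. Progesterone in medium quantified by HPLC-MS/MS after MTBE extraction; viability checked by MTT in same wells.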

[11] = read-out: Tumor necrosis factor receptor superfamily member 6 (Homo sapiens) (UniProt P25445); assay: LTEA_HepaRG_FAS: Life Technologies and Expression Analysis (LTEA) Assay for Fas cell surface death receptor (FAS) using HepaRG (AID 2283447); conditions: mRNA level, 48 h; actives raise or lower the signal
Method in brief: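 FAS transcript level was measured by TaqMan qRT-PCR against three housekeeping genes after 48 h chemical exposure. Cells were HepaRG, 0.5% DMSO vehicle, with a top concentration of 100 uM and half-log dilutions over eight points, in duplicate.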

[12] = read-out: Fatty acid synthase (Homo sapiens) (UniProt P49327); assay: LTEA_HepaRG_FASN: Life Technologies and Expression Analysis (LTEA) Assay for Fatty Acid Synthase (FASN) using HepaRG (AID 2283448); conditions: mRNA level, 48 h; actives raise or lower the signal
Method in brief: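 Differentiated HepaRG cells in serum-free induction medium exposed 48 h in duplicate to eight half-log concentrations, top 100 uM, 0.5% DMSO. FASN mRNA by qRT-PCR normalised to ACTB, GAPDH, POLR2A; bidirectional fit versus DMSO.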

[13] = read-out: Cyclin D2 (CCND2), CCND2 (gene 894); assay: LTEA_HepaRG_CCND2: Life Technologies and Expression Analysis (LTEA) Assay for Cyclin D2 (CCND2) using HepaRG (AID 2283449); conditions: mRNA level, 48 h; actives raise or lower the signal
Method in brief: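 Read-out is CCND2 mRNA level measured by qRT-PCR in human HepaRG liver cells and normalised to three housekeeping genes. Chemicals were applied for 48 h at up to 100 uM, with gain or loss fitted relative to 0.5% DMSO.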

[14] = read-out: Cyclin Dependent Kinase Inhibitor 1A (CDKN1A), CDKN1A (gene 1026); assay: LTEA_HepaRG_CDKN1A: Life Technologies and Expression Analysis (LTEA) Assay for Cyclin Dependent Kinase Inhibitor 1A (CDKN1A) using HepaRG (AID 2283450); conditions: mRNA level, 48 h; actives raise or lower the signal
Method in brief: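 Differentiated HepaRG cells in serum-free induction medium, exposed 48 h in duplicate to eight half-log concentrations up to 100 uM in 0.5% DMSO. mRNA measured by TaqMan qRT-PCR, normalized to ACTB, GAPDH, POLR2A; bidirectional fit versus DMSO.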

[15] = read-out: Cyclin D1 (CCND1), CCND1 (gene 595); assay: LTEA_HepaRG_CCND1: Life Technologies and Expression Analysis (LTEA) Assay for Cyclin D1 (CCND1) using HepaRG (AID 2283451); conditions: mRNA level, 48 h; actives raise or lower the signal
Method in brief: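 Differentiated HepaRG cells exposed 48 h in serum-free induction medium to eight half-log concentrations from 100 uM top, 0.5% DMSO, duplicates. CCND1 mRNA measured by Fluidigm TaqMan qRT-PCR, normalised to ACTB, GAPDH, POLR2A; bidirectional fit.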

[16] = read-out: catalase (CAT), CAT (gene 847); assay: LTEA_HepaRG_CAT: Life Technologies and Expression Analysis (LTEA) Assay for catalase (CAT) using HepaRG (AID 2283452); conditions: mRNA level, 48 h; actives raise or lower the signal;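 for AC50: TaqMan qRT-PCR signal normalized to ACTB GAPDH and POLR2A housekeeping genes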
Method in brief: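 Expression of CAT was quantified by TaqMan qRT-PCR with ACTB/GAPDH/POLR2A normalization after 48 h chemical exposure of HepaRG. Eight-point half-log series, top 100 uM, in 0.5% DMSO; gain or loss fitted against vehicle.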

[17] = read-out: flavin-containing dimethylaniline monooxygenases 3 (FMO3), FMO3 (gene 2328); assay: LTEA_HepaRG_FMO3: Life Technologies and Expression Analysis (LTEA) Assay for flavin-containing dimethylaniline monooxygenases 3 (FMO3) using HepaRG (AID 2283453); conditions: mRNA level, 48 h; actives raise or lower the signal
Method in brief: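 Differentiated HepaRG cells in serum-free induction medium, exposed 48 h in duplicate to 8 half-log concentrations up to 100 uM in 0.5% DMSO. FMO3 mRNA by qRT-PCR, normalized to ACTB, GAPDH, POLR2A; bidirectional fit vs DMSO.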

[18] = read-out: CFLAR gene, CFLAR (gene 8837); assay: LTEA_HepaRG_CFLAR: Life Technologies and Expression Analysis (LTEA) Assay for CFLAR gene using HepaRG (AID 2283455); conditions: mRNA level, 48 h; actives raise or lower the signal
Method in brief: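 HepaRG, 48 h exposure, 8-pt conc-response (100 uM top, half-log), 0.5% DMSO vehicle, duplicates. CFLAR expression by qRT-PCR; ACTB/GAPDH/POLR2A normalization; gain or loss fit vs DMSO baseline.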

[19] = read-out: Forkhead box O1 (FOXO1), FOXO1 (gene 2308); assay: LTEA_HepaRG_FOXO1: Life Technologies and Expression Analysis (LTEA) Assay for Forkhead box O1 (FOXO1) using HepaRG (AID 2283456); conditions: mRNA level, 48 h; actives raise or lower the signal
Method in brief: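 Readout is FOXO1 transcript level by multiplexed qRT-PCR against three housekeeping genes, curve-fitted in both directions relative to 0.5% DMSO vehicle. Human HepaRG cultures received chemicals for 48 h, up to 100 uM in half-log steps.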

[20] = read-out: Cytochrome P450 (CYP1A1), CYP1A1 (gene 1543); assay: LTEA_HepaRG_CYP1A1: Life Technologies and Expression Analysis (LTEA) Assay for Cytochrome P450 (CYP1A1) using HepaRG (AID 2283454); conditions: mRNA level, 48 h; actives raise or lower the signal
Method in brief: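 Differentiated human HepaRG cells, after 48 h plating, exposed in duplicate for 48 h in serum-free induction medium to 8 half-log concentrations up to 100 uM in 0.5% DMSO. CYP1A1 mRNA by qRT-PCR, normalized to ACTB/GAPDH/POLR2A; bidirectional fit versus DMSO.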

Measured: AC50

Fatty acid synthase (Homo sapiens), sequence (P49327 whole entry, looked up): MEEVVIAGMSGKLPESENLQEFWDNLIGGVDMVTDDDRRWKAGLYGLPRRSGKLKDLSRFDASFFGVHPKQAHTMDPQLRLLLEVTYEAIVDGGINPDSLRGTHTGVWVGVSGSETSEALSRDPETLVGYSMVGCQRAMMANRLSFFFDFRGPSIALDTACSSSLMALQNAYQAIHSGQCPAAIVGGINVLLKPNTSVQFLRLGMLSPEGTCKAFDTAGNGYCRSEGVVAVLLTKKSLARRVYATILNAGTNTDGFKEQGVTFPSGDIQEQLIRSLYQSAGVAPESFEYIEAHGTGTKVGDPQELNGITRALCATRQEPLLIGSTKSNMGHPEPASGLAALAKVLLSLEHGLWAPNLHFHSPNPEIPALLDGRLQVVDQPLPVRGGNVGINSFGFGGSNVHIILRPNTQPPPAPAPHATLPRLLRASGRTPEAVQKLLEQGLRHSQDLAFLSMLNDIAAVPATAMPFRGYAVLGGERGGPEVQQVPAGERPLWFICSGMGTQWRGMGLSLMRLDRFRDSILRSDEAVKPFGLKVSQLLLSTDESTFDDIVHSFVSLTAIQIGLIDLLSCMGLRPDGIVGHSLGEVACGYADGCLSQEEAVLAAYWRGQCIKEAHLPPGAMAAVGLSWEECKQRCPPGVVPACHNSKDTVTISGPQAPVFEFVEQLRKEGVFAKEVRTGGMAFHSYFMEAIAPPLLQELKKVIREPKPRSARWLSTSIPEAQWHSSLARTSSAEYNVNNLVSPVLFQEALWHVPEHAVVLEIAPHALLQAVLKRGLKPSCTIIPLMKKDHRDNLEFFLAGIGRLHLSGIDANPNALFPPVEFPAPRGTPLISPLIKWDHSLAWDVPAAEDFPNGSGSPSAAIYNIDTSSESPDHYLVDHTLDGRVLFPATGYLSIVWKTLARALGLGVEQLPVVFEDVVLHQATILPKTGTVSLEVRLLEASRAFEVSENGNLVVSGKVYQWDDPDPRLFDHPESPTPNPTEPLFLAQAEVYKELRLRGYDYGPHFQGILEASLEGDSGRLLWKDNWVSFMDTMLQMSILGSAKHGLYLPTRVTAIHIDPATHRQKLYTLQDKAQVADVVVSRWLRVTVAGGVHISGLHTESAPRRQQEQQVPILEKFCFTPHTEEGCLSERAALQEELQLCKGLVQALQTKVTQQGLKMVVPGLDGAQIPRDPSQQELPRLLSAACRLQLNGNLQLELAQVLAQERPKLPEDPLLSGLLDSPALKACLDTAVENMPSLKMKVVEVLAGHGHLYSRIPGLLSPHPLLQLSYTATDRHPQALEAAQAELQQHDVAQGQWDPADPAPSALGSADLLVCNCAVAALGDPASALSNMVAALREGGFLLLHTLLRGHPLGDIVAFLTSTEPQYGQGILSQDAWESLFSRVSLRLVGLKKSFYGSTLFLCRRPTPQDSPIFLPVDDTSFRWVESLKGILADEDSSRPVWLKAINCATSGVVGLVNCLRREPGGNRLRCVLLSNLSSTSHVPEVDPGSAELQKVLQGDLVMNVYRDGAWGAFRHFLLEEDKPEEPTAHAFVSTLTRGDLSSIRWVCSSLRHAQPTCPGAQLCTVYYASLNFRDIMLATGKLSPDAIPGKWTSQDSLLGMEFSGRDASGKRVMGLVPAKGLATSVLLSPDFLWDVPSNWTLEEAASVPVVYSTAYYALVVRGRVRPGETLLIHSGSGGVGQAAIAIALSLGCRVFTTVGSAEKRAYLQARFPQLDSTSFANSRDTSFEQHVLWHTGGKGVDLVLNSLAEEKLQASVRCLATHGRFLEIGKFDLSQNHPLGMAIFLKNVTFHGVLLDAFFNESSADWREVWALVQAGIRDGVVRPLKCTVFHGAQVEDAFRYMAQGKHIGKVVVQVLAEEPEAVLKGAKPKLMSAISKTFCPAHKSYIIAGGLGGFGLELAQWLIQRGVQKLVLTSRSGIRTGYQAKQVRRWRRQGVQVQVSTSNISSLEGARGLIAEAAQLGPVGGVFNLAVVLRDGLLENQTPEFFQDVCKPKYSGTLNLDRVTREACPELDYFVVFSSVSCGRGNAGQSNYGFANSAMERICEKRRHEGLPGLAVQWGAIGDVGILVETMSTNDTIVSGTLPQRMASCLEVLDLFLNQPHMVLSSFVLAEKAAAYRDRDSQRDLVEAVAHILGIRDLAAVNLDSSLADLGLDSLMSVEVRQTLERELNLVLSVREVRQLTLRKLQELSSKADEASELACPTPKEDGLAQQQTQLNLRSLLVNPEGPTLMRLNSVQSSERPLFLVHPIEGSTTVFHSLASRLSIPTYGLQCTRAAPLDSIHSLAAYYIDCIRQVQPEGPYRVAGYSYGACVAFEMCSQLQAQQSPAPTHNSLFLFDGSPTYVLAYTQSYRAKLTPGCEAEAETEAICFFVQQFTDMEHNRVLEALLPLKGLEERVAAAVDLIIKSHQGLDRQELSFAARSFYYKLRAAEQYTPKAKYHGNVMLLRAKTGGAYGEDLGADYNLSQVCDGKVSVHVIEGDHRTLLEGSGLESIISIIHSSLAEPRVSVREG

O=C(NCc1ncc(C(F)(F)F)cc1Cl)c1c(Cl)cccc1Cl
inactive: [1] | [2] | [4] | [5] | [6] | [7] | [8] | [9]
active: [3] 7.42 µM | [10] 7.48 µM

CCCCc1oc2ccccc2c1C(=O)c1cc(I)c(OCCN(CC)CC)c(I)c1
active: [11] 66.6 µM | [12] 9.27 µM | [14] 68.3 µM | [16] 37.8 µM | [17] 48.6 µM | [18] 62.4 µM
inactive: [13] | [15] | [19]

CCC(C)c1ccccc1O (stereo unspecified)
active: [20] 50 µM
inactive: [11] | [12] | [13] | [14] | [15] | [16] | [17] | [18] | [19]

CCCCCc1ccc(O)cc1
inactive: [1] | [2] | [3] | [6] | [7] | [8] | [9] | [10]
active: [4] 50 µM | [5] 21.9 µM

OCC(CO)(CBr)CBr
inactive: [11] | [12] | [13] | [14] | [15] | [16] | [17] | [20] | [18] | [19]

O=C(CCCN1CCC(O)(c2ccc(Cl)cc2)CC1)c1ccc(F)cc1
active: [11] 85.8 µM | [12] 9.92 µM | [14] 79.9 µM | [16] 68.4 µM | [17] 73.7 µM | [20] 12.4 µM | [19] 81.2 µM
inactive: [5] | [6] | [7] | [15] | [18]
